CYP2C9 inh – inhibitors of human CYP2C9; P11712; CYP2C9 Supersomes, luciferin-H conversion, luminescence; inhibition, % at 5 µM; 96,000 compounds, 20% hits;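 active = blocking of liver enzyme CYP2C9 beyond about 50% at 5 µM, limit read from the data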
Target sequence (P11712 whole entry, looked up): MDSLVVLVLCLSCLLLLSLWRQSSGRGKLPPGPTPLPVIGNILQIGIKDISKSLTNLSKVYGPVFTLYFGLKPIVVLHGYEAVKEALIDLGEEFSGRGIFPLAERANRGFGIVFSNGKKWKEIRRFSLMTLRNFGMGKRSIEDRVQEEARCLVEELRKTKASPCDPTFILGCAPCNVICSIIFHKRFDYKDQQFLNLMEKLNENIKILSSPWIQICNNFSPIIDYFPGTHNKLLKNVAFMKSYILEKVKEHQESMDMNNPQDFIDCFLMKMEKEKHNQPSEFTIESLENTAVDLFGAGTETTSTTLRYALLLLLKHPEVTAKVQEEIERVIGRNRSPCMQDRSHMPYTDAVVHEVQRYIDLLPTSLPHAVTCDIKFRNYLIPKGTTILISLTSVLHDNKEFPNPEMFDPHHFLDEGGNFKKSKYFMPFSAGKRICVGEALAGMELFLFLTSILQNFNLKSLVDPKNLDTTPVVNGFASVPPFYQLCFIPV
CYP2C19 inhib – blocks human cytochrome P450 2C19; 96,000 compounds, 21% hits; AID 778; P33261; inhibition, % at 5 µM; CYP2C19 Supersomes, luciferin-H EGE luminescence, 30 min;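 active = CYP2C19 inhibition above a set limit at 5 µM in the primary screen, cut at about 50% in these data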;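 also: plate controls were negative control wells for no effect and 2.5 mM tranylcypromine positive control for full effect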
CYP2C9 act – increases human cytochrome P450 2C9 activity; P11712; recombinant CYP2C9, luciferin-H conversion, luminescence; hits give high values; factor 1 = untreated enzyme, 0 = blocked; activation factor at 5 µM; 96,000 compounds, 1.4% hits; AID 1024;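 active = activation factor of 2 or more for CYP2C9 at a 5 µM dose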;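 also: 0 = sulfaphenazole-blocked wells and 1 = vehicle-only wells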
PostGolgi yeast – growth inhibition of a yeast mutant, post-Golgi transport screen. post-Golgi transport phenotypic cell assay. inhibition, % at 10 µM. 98,000 compounds, 0.9% hits. AID 739;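 also: yeast cells grown in 1536-well plates; yeast grown about 18 h at 30C before absorbance read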
PostGolgi ctrl – growth of the yeast control strain, post-Golgi counter-screen; efflux-deficient yeast background strain, growth absorbance A615, 16 h; inhibition, % at 10 µM; 98,000 compounds, 5% hits
CYP2C19 activ – increases human CYP2C19 enzyme activity; recombinant CYP2C19, luciferin-H EGE luminescence; hits give high values; 0 = fully inhibited enzyme, 1 = untreated enzyme; 96,000 tested, under 10 active; activation factor at 5 µM; P33261;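 active = activation factor of at least 2 at 5 µM in the primary screen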;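 also: 0 = wells with 2.5 mM tranylcypromine and 1 = vehicle-only wells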
* marks the source's active call; other numbers are inactive results; x = not tested or not shown. Rows were chosen to be rich in hits. Some 32% of all compounds tested hit in one or more screens of this group. Rule as the data show it, unless noted: active = inhibition above about 30%; inactive = the rest.

SMILES | CYP2C9 inh | CYP2C19 inhib | CYP2C9 act | PostGolgi yeast | PostGolgi ctrl | CYP2C19 activ
O=C(COc1cc(Cl)ccc1Cl)Nc1nnc(CC(=O)N2CCOCC2)s1 | 20 | -6 | 0.8 | 6 | 4 | 1.1
CN1CC(=O)N(CC(=O)Nc2ccc(F)cc2)c2ccccc2C1=O | 4 | 4 | 1 | -6 | -6 | 1
O=C(Nc1ccccc1Cl)C1CCCN(S(=O)(=O)c2ccc(F)cc2)C1 (stereo unspecified) | 32 | 71* | 0.7 | 4 | 8 | 0.3
CCCn1nnc(NC(=O)Cc2ccccc2)n1 | 1 | 21 | 1 | -6 | -1 | 0.8
O=C(C1CCN(C2CC(=O)N(c3cccc(Cl)c3)C2=O)CC1)N1CCCCCC1 (stereo unspecified) | 32 | 9 | 0.7 | -2 | 1 | 0.9
Cc1ccc(-c2nc(CS(=O)(=O)CC(=O)N3CCCCCC3)c(C)o2)cc1 | 75* | 56* | 0.3 | 1 | 4 | 0.4
COCCN1C=C(C(=O)OC)C(c2ccc3c(c2)OCO3)C(C(=O)OC)=C1 | 70* | 74* | 0.3 | -1 | 14 | 0.3
COc1cc(OC)c(NC2c3ccccc3C(=O)N2c2cc(C)ccn2)cc1Cl (stereo unspecified) | x | x | x | 5 | 33* | x
CCOC(=O)C1CCCN(CC(=O)Nc2c(C(=O)OC)[nH]c3ccc(Cl)cc23)C1 (stereo unspecified) | 91* | 91* | 0.1 | -10 | 39* | 0.1
CC(=O)NCCn1c(SCc2ccccc2C)nc2ccccc2c1=O | 98* | 79* | 0 | -2 | 8 | 0.2
COc1ccccc1N(CC(=O)NCCc1ccccc1)S(C)(=O)=O | 18 | 38 | 0.8 | 1 | 5 | 0.6
Cc1ccc(CC(=O)Nc2ccccc2N2CCOCC2)cc1C | 83* | 40 | 0.2 | -17 | 7 | 0.6
C=CCC(CC=C)(NC(=O)c1ccccc1)c1ccccc1 | 19 | 45 | 0.8 | -8 | 24 | 0.5
Cc1onc(-c2ccccc2Cl)c1-c1nc(-c2ccncc2)no1 | 88* | 99* | 0.1 | -2 | 25 | 0
Cc1ccc(SCC(=O)NC(C)(C)C)cc1 | 13 | 16 | 0.9 | -4 | 1 | 0.8
O=C(CCC(=O)N1CCN(S(=O)(=O)c2ccc(Cl)cc2)CC1)NC1CCCc2ccccc21 (stereo unspecified) | 28 | 47 | 0.7 | 14 | 0 | 0.5
CCOC(=O)c1cccc(NC(=O)CSc2nnc(-c3ccncc3)n2CCCOC)c1 | 64* | 50* | 0.4 | 15 | 0 | 0.5
O=C1CC(c2ccc(S(=O)(=O)NC3CC3)cc2)CN1 (stereo unspecified) | 9 | -15 | 0.9 | -1 | 2 | 1.2
CCNC(=S)NC1CC2CCC(C1)N2Cc1ccccc1 (stereo unspecified) | 9 | 52* | 0.9 | 4 | 11 | 0.5
CCC(C)NS(=O)(=O)c1ccc(-c2csnn2)s1 (stereo unspecified) | 37 | 100* | 0.6 | 20 | 8 | 0
CCOC(=O)/C(C#N)=C\C=C1C=CN(C)C=C1 | 5 | -13 | 1 | -20 | 5 | 1.1
O=C(/C=C/c1cc([N+](=O)[O-])ccc1OC(F)F)NCc1ccc(F)cc1 | -7 | 34 | 1.1 | -7 | -2 | 0.7
CC1Cc2nc(SCC(=O)Nc3nccs3)n(Cc3ccccc3)c(=O)c2S1 (stereo unspecified) | x | x | x | 3 | 15 | x
c1ccc(SCc2nc3ccccc3[nH]2)nc1 | 48 | 90* | 0.5 | -1 | -5 | 0.1
Cc1ccc(Oc2ccccc2)c(NC=O)c1 | -1 | 30 | 1 | 0 | 4 | 0.7
SMILES | CYP2C9 inh | CYP2C19 inhib | CYP2C9 act | PostGolgi yeast | PostGolgi ctrl | CYP2C19 activ
Cc1onc(-c2ccccc2Cl)c1C(=O)Oc1cc(N)n(S(=O)(=O)c2ccc(F)cc2)n1 | 12 | -6 | 0.9 | 2 | 19 | 1.1
CCCCNC(=O)C1COc2ccccc2O1 (stereo unspecified) | 8 | 56* | 0.9 | -2 | 15 | 0.4
Clc1cccc(-c2nc(NCc3cccnc3)c3ccccc3n2)c1 | 37 | 4 | 0.6 | 27 | 72* | 1
CCOc1ccccc1NC(=O)C(=O)NCC1CCCN1CC (stereo unspecified) | 1 | -1 | 1 | -6 | 11 | 1
Cc1ccccc1S(=O)(=O)Nc1nc2ccccc2nc1NCCO | 100* | 19 | 0 | -2 | -7 | 0.8
Cc1ccc(NC(=O)CCSc2nc(C)cc(C)n2)cc1 | 32 | 43 | 0.7 | 0 | 6 | 0.6
CCOC(=O)Cc1csc(NC(=O)c2cccc(OC)c2)n1 | 65* | 27 | 0.3 | -7 | -2 | 0.7
O=C(NCCO)c1cccc(Nc2nc(-c3ccccc3)c3cc(Cl)ccc3n2)c1 | -4 | 16 | 1 | 5 | 49* | 0.8
O=C(Nc1ccc(NC(=O)C2CC2)nc1)c1ccccn1 | -16 | 13 | 1.2 | 20 | 8 | 0.9
CCc1ccccc1N1CSC2=C(C#N)C(c3ccccc3F)CC(=O)N2C1 (stereo unspecified) | 94* | 82* | 0.1 | 0 | 34* | 0.2
CCOc1ccc(N(CC(=O)NCC2CCCO2)S(=O)(=O)c2ccc(SC)cc2)cc1 (stereo unspecified) | 44 | 68* | 0.6 | -7 | 7 | 0.3
O=C(Cn1nc(C(F)(F)F)c2c1CCC2)N1CCN(c2ccccc2)CC1 | -126 | 89* | 2.3* | 1 | 11 | 0.1
c1ccc2c(N3CCCC3)nc(-c3ccncc3)nc2c1 | 48 | 84* | 0.5 | 57* | 61* | 0.2
Cc1c(Cl)cccc1N(CC(=O)NC1CCCCC1)S(C)(=O)=O | 70* | 28 | 0.3 | 0 | 13 | 0.7
Cc1ccc2c(c1)nnn2C1CCN(C(=O)C2CCCCC2)CC1 | 61* | 91* | 0.4 | 0 | 4 | 0.1
COc1ccc(OC)c(NC(=O)Cn2cc(C(=O)c3ccco3)c3ccccc32)c1 | 98* | 96* | 0 | 5 | 11 | 0
CCOC(=O)c1cccc(NC(=O)CN(c2ccc(C)cc2)S(=O)(=O)c2c(C)n[nH]c2C)c1 | 82* | 61* | 0.2 | -6 | 6 | 0.4
O=C(CC(c1ccccc1)c1ccccc1)Nc1ncn[nH]1 | 83* | 50* | 0.2 | -5 | 19 | 0.5
CC(=O)CSc1nc2ccccc2s1 | -13 | 11 | 1.1 | 4 | 26 | 0.9
CCOc1cc(C=O)ccc1OCCCN1C(=O)NC(C)(C)C1=O | 31 | 68* | 0.7 | 3 | 3 | 0.3
O=C(CSCC(=O)N1CCOCC1)Nc1ccccc1 | -5 | 57* | 1.1 | 9 | 3 | 0.4
CCOC(=O)c1cnc2ccc(C(=O)OC)cc2c1Nc1ccc2c(c1)OCCO2 | 54* | 27 | 0.5 | 1 | 5 | 0.7
COc1ccc(NC(=O)C2CCCN(S(=O)(=O)c3cccc4cccnc34)C2)c(OC)c1 (stereo unspecified) | -5 | 41 | 1 | -9 | 3 | 0.6
CN(C)CCCN1C(=O)C(O)=C(C(=O)c2cc3ccccc3o2)C1c1ccccc1 (stereo unspecified) | 11 | -5 | 0.9 | -4 | 0 | 1.1
O=C(Nc1nnc(SCC(=O)N2CCCCC2)s1)c1cccs1 | 1 | -8 | 1 | -7 | 3 | 1.1
COc1ccccc1N1CCN(C(=O)CSc2nc(-c3ccccc3)cc(=O)[nH]2)CC1 | x | x | x | -5 | 4 | x
CCCCC(c1nnnn1C1CCCC1)N1CCN(C2CCCCC2)CC1 (stereo unspecified) | 27 | 12 | 0.7 | -2 | 6 | 0.9
CCOc1ccc(NC2=NCC(=O)N2Cc2cccs2)cc1 | 14 | 6 | 0.9 | 1 | 0 | 0.9
CC(C(=O)NC1CCCC1)N(Cc1ccc2c(c1)OCO2)C(=O)c1snc(C(N)=O)c1N (stereo unspecified) | 82* | 99* | 0.2 | 1 | 9 | 0
